High-throughput results as filed in PubChem BioAssay.
SMN2 splice up: SMN2 splice variant enhancement | HEK293 SMN2-luciferase splicing reporter, luminescence, 30-36 h | 2.8% of 210,000 active | AID 1458 | Potency, µM (highest dose often 46.1 µM), for inactives: at the top dose activity change, positive = activation, actives largely listed as activators; also: % of control where 0% means no effect; nearly all actives have a fitted effect of over 55% in size
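qHTS luciferase splicing reporter: luminescence rises when SMN2 exon 7 is included in transfected HEK293 cells. Compound exposure lasted 30-36 h at 37C, with 4.5 mM final sodium butyrate as control, followed by a ONE-Glo read.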
KinaseGlo FLuc: Kinase-Glo luciferase inhibition (counter-screen); Potency, µM (doses to about 38.3 µM), for inactives: top-dose activity change, negative = inhibition, actives largely listed as inhibitors; Q27757; 0.28% of 200,000 active; Kinase-Glo luciferase, ATP luminescence, 8 min; also: % is scaled to controls: 0 for no effect and ±100 for the full control effect; nearly all actives have a fitted effect of over 60% in size
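Compound is pinned into ATP-containing buffer (10 uM ATP, imidazole pH 7.2, 7 mM MgCl2). Kinase-Glo luciferase reagent is then added. Light output is recorded following an 8-min room-temperature incubation.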
NPC1 promoter act: activators of NPC1 promoter; AID 485313; Potency, µM (highest dose often 9.22 µM), for inactives: at the top dose activation, usual class: activators; 2.4% of 320,000 active; Huh7 NPC1 promoter luciferase reporter, 24 h; also: % of control where 0% means no effect; nearly all actives have a fitted effect of over 60% in size
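Quantitative HTS used a cell-based reporter: Huh7 cells stably bearing the NPC1 promoter upstream of luciferase were treated with compounds for 24 h, and promoter activation was read as luminescence.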
ELG1 genotoxic: genotoxicity induction in ELG1-luciferase HEK293T cells. HEK293T ELG1-luciferase reporter, luminescence, 16 h. Potency, µM (doses to about 46 µM), without a hit: top-dose activity change, positive = activation, most hits filed as activators. 1.3% of 330,000 active. AID 504466; also: % of control where 0% means no effect; nearly all actives have a fitted effect of over 60% in size
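ELG1-luciferase HEK293T cells, 2,000/well; compound pinned in; 16 hr, 37 °C, 5% CO2; ONE-Glo, 30 min RT; luminescence on CCD imager.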
Rab9 promoter act: Rab9 promoter activation; Potency, µM (series often up to 9.22 µM), for the others: top-dose activation, negative = inhibition, hits mostly activators; Huh7 Rab9 promoter-luciferase reporter, luminescence, 24 h; 2.8% of 320,000 active; also: % of control where 0% means no effect; nearly all actives have a fitted effect of over 60% in size
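Quantitative HTS format; Huh7 Rab9-luciferase reporter cells (1500/well) receive compound 2 h post-plating, incubate 24 h at 37 °C, then get luciferase reagent for 10 min before luminescence reading.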
FLuc counter: counter-screen for miR-21 project: firefly luciferase inhibitors or activators; 6.9% of 360,000 active; Potency, µM (titrated, usually from 57.5 µM), without a hit: at the top dose activity change, negative = inhibition, usual class: inhibitors; P08659; AID 588342; purified FLuc, Km substrates, luminescence inhibition;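 also: plate controls were vehicle for no effect and reference inhibitor for full effect; nearly all actives have a fitted effect of over 55% in size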
Target sequence (P08659 whole entry, looked up): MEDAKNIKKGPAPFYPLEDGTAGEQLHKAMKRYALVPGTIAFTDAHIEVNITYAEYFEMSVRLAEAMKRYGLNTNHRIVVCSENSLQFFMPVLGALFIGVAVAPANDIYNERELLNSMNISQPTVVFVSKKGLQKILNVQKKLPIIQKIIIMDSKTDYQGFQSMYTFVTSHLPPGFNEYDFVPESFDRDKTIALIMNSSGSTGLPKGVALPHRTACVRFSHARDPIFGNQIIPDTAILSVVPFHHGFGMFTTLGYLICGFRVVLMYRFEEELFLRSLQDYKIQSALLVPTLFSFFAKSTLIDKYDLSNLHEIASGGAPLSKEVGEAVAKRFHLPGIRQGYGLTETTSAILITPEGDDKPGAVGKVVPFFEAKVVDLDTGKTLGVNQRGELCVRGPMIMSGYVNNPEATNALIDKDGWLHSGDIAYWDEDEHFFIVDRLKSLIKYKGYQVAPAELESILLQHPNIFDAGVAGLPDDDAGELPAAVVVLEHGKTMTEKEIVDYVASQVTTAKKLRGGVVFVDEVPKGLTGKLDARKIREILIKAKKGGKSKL
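Purified P. pyralis luciferase, 10 nM final, with Km-level 10 uM D-luciferin and 10 uM ATP in 50 mM Tris acetate pH 7.5, 10 mM Mg acetate, 0.01% Tween-20, 0.05% BSA; 6-point qHTS titration about 60 µM downward; luminescence read.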
* hit, by the source's call; ? = inconclusive; · = no result given; [ ] = remark or other dose. The list is not random: actives were taken first. Their share in the collection is about 7.5%. Calls follow the shape of the dose curve; as a rule, active = well fitted curve in the direction sought with a large enough effect; inconclusive = small, poorly fitted or top-dose-only effect, or another doubt; inactive = no such curve, though single readings can be large; an effect the other way counts as inactive or inconclusive. Potency is read from the fitted curve at half-maximal effect.

SMILES	SMN2 splice up	KinaseGlo FLuc	NPC1 promoter act	ELG1 genotoxic	Rab9 promoter act	FLuc counter
COc1ccc2oc(=O)c(C(=O)N3CCN(C(=O)c4ccccc4)CC3)cc2c1	·	·	-1%	-2%	-4%	0%
CC(=O)c1cccc(NC(=O)c2ccc(-c3ccccc3[N+](=O)[O-])o2)c1	10µM*	-2%	?	?	3.2µM*	3.4µM*
O=C(COc1ccccc1)NCCc1csc(-c2ccc(Cl)cc2)n1	·	·	·	·	·	-18%
CCOc1ccc(CCNC(=O)CCCc2nnc3n(C)c(=O)c4sccc4n23)cc1OCC	-6%	·	·	·	·	-3%
Cc1cc(/C=N/NC(=O)c2ccncc2)c(C)n1-c1ccccc1	?	-1%	23%	?	?	1.9µM*
COc1ccc(CCNC(=O)CCCn2nc(C)c3sc4ccccc4c3c2=O)cc1OC	·	·	·	·	·	13µM*
COC(=O)c1ccc(C(NC(=O)OCc2ccccc2)/C(F)=C/[C@@H](C)C(=O)N(C)Cc2cccnc2)cc1 (some centres undefined)	-19%	1%	·	·	·	·
COc1ccc(C(C)=O)cc1COc1ccc(Cl)cc1Cl	·	·	-1%	-4%	0%	15µM*
COc1ccc(CCNC(=O)CNC(=O)Cn2ccc3ccccc3c2=O)cc1OC	·	·	-1%	2%	-1%	4%
CCOc1ccc(/C=C/C(=O)Nc2ccc3nc(N(CC)CC)cc(C)c3c2)cc1OC	-28%	·	·	·	·	-1%
C=CCn1c(SCC(=O)c2cc(C)n(Cc3cccs3)c2C)nnc1-c1ccncc1	-14%	0%	2%	-6%	-1%	19µM*
O=C(Nc1cccc(C(=O)N2CCN(c3ccccc3F)CC2)c1)c1nsc2ccccc12	·	·	·	·	·	3µM*
O=C(c1cc(-c2cccc(O)c2)on1)N1CCCCC1	?	-5%	?	3.7µM*	?	3µM*
Cc1ccc(/C=C2\SC(N3CCN(C(c4ccccc4)c4ccccc4)CC3)=NC2=O)o1	-22%	-6%	4%	-10%	-1%	-20%
O=C(NCCc1ccccc1)c1cnc2sc(N3CCCCCC3)nn2c1=O	·	·	·	·	·	-8%
CCOC(=O)C1CCCN(c2cc(C)nc3c(-c4ccccc4OC)c(C)nn23)C1 (centres undefined)	·	·	·	·	·	0%
O=C1OC[C@H](Cc2ccc3c(c2)OCO3)/C1=C\c1ccc2c(c1)OCO2	·	·	-4%	23%	-11%	-1%
CCOC(=O)c1ccc(NC(=O)Nc2ccccn2)cc1	·	-7%	2.5µM*	?	1.3µM*	2.7µM*
CCC(=O)Nc1cccc(-n2nnnc2SCC(=O)N2CCCCC2)c1	7%	7%	15%	9%	?	-21%
COc1ccc(NC(=O)Nc2nnc(N3CCCCC3C)s2)cc1OC (centres undefined)	-4%	6%	-2%	1%	-5%	17µM*
Cc1ccc(C(=O)Nc2cc([N+](=O)[O-])ccc2F)s1	-9%	8%	-4%	-1%	-8%	?
Cc1nc(/C=C/c2ccccc2)[nH]c(=O)c1-c1ccccc1	2.8µM*	-2%	?	?	0.63µM*	1.9µM*
CCOc1cc(/C=N/Nc2cccc(C(=O)O)c2)ccc1OC(=O)c1ccccc1	1µM*	-1%	0.089µM*	?	0.1µM*	17µM*
O=C(CNC(=O)c1ccc2c(c1)OCO2)N/N=C(Br)/C=C/c1ccccc1	-11%	-5%	-9%	0%	-13%	-18%
COCCn1c(C)cc(C(=O)COC(=O)c2ccc(Br)o2)c1C	26%	-10%	3.2µM*	4.1µM*	?	1.9µM*
SMILES	SMN2 splice up	KinaseGlo FLuc	NPC1 promoter act	ELG1 genotoxic	Rab9 promoter act	FLuc counter
Cc1cc(NC(=O)Cc2ccccc2)ccc1NC(=O)c1cccs1	·	-1%	-3%	-2%	0%	-5%
COC(=O)c1ccc(OCCOc2ccccc2)cc1	-5%	-2%	15%	?	?	15µM*
O=C(/C(=C(\[O-])c1ccccc1)[n+]1ccc2ccccc2c1)c1ccccc1	5%	-1%	8%	11%	2%	24µM*
Cc1cccc(-c2nnc(-c3ccc(N)cc3)o2)c1	4.5µM*	-19%	?	?	2.8µM*	3.4µM*
Cc1ccccc1OCc1nnc2c3cnn(C)c3ncn12	19%	-9%	3.2µM*	?	4µM*	21µM*
COc1cccc(NC(=O)Nc2ccccc2Br)c1	·	-16%	24%	7%	?	12µM*
Cc1ccccc1OCCC(=O)Nc1ccc2c(C)cc(=O)oc2c1	·	·	-4%	21%	15%	3%
CCOc1ncccc1C(=O)Nc1ccc2c(C)cc(=O)oc2c1	-11%	-5%	3.5µM*	2%	?	0%
CCOc1ccccc1/C=N/NC(=O)c1cccc(S(=O)(=O)N2CCOCC2)c1	10%	-1%	-5%	4%	-2%	-7%
COc1ccc(NC(=O)C(=O)c2cn(CC(=O)N3CCCC3)c3ccccc23)c(OC)c1	·	·	?	?	?	4.8µM*
Cc1noc(-c2ccc(NCc3ccccc3)c([N+](=O)[O-])c2)n1	·	·	·	·	·	-16%
CCC(=O)c1ccc(OCC(=O)Nc2ccc3c(c2)OCCO3)cc1	·	·	·	14%	·	·
COc1ccc2c(c1)oc(=O)c1ccccc12	1%	1%	-4%	16%	6%	?
CCc1nnc(NC(=O)CSc2nc(-c3ccc(OC)cc3)ns2)s1	?	1%	19%	?	?	1.7µM*
O=c1c2ccccc2oc2ccccc12	?	-12%	·	·	·	·
CC(=O)c1sc(NC(=O)c2cccc(C)c2)nc1C	14µM*	-23%	3.2µM*	5.2µM*	2µM*	6.7µM*
Cc1ccc(Nc2nnc(SC3CCOC3=O)s2)cc1 (centres undefined)	14%	1%	7%	3%	-3%	17µM*
CCOC(=O)N1CCN(C(=O)c2cc(COc3cccc(C(C)=O)c3)on2)CC1	·	·	23%	13%	?	?
c1ccc(-c2nc(-c3ccncc3)no2)cc1	?	-29%	·	·	·	12µM*
C/C(=N\NC(=O)c1cccs1)c1ccc(C(=O)O)s1	·	·	4%	?	-1%	-14%
O=C(c1cnc2cc(-c3ccccc3)nn2c1)c1cc([N+](=O)[O-])ccc1O	-18%	·	·	·	·	?
O=C(Nc1c(Cl)cccc1Cl)c1cc(-c2cccc(O)c2)on1	?	·	·	·	·	24µM*
CCOC(=O)c1sc(NC(=O)c2ccc(S(=O)(=O)N(C)C)cc2)nc1C	?	0%	-15%	4%	-12%	-17%
Cc1cccc(NC(=S)N2N=CCC2c2ccccc2)c1 (centres undefined)	5%	-3%	?	?	20%	21µM*
